Data reported in publication PMC7862700, “An all-to-all approach to the identification of sequence-specific readers for epigenetic DNA modifications on cytosine”.

What was measured:
Experiment in all cases: DAPPL (digital affinity profiling via proximity ligation, sequencing); 10 mM Tris-HCl pH 7.5, 50 mM NaCl, 1 mM DTT, 4% glycerol, room temperature, 30 min; GST-TFs on glutathione beads, 16-mer random dsDNA library, 0.1% formaldehyde crosslink after washing; high values mean tight binding
[1] = molecular target: T1, FLI1 (Homo sapiens, UniProt Q01543 1-452); conditions: protein: recombinant; tags: N-terminal GST; dsDNA, one strand shown
T1 sequence: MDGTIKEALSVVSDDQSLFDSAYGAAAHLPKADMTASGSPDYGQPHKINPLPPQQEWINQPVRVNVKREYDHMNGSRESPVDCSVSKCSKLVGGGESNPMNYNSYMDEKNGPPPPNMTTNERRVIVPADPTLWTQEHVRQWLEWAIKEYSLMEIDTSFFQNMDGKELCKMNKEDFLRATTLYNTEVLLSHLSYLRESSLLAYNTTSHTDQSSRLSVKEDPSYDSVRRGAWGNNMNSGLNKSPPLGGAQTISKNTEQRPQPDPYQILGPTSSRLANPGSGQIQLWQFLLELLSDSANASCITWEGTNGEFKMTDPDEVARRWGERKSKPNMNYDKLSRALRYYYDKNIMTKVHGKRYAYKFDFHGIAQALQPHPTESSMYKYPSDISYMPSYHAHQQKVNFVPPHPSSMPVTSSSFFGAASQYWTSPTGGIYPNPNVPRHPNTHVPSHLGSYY
Summary of the method: (§1)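 Pools of DNA-barcoded human transcription factors, expressed in yeast as GST fusions on glutathione beads and combined with a tag-only sample, were incubated with 200 nmole of a 16-mer random double-stranded DNA library. Incubation took 30 min at room temperature in Tris/NaCl/DTT/glycerol buffer and was followed by washing, 0.1% formaldehyde crosslinking, proximity ligation (BsaI/T4 ligase, 1 h, 37 °C), PCR amplification and sequencing on an Illumina NextSeq500. Binding signal is the ratio of a hexamer's read frequency for a factor to its frequency for the tag-only sample.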

[2] = molecular target: T2, ELK1 (Homo sapiens, UniProt P19419 1-428); conditions: protein: recombinant; tags: N-terminal GST; dsDNA, one strand shown
T2 sequence: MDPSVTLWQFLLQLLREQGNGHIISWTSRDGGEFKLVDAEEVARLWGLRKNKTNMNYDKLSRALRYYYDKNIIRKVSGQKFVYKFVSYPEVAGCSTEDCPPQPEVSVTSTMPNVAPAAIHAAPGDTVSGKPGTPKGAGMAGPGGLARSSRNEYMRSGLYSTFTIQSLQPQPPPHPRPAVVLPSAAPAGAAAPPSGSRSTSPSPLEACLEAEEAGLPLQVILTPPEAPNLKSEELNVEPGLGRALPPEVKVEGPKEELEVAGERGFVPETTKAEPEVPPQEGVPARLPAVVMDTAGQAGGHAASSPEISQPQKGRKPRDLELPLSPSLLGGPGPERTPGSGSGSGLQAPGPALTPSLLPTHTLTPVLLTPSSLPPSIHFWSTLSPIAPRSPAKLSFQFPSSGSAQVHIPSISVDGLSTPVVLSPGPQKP
Summary of the method: as §1

[3] = molecular target: T3, GABPA (Homo sapiens, UniProt Q06546 1-454); conditions: protein: recombinant; tags: N-terminal GST; dsDNA, one strand shown
T3 sequence: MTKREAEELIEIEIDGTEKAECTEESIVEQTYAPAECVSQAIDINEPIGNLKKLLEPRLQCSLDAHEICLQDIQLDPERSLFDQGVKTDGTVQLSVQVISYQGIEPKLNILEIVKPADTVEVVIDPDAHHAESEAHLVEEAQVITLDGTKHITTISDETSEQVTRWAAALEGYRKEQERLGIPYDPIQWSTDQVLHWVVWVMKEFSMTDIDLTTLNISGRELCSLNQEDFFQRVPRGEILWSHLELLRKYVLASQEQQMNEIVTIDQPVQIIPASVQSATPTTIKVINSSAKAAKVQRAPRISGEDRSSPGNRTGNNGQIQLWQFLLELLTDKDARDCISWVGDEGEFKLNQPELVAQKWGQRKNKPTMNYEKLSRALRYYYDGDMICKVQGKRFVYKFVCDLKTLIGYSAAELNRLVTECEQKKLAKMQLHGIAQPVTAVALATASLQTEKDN
Summary of the method: as §1

[4] = molecular target: T4, ERG (Homo sapiens, UniProt P11308 1-479); conditions: protein: recombinant; tags: N-terminal GST; dsDNA, one strand shown
T4 sequence: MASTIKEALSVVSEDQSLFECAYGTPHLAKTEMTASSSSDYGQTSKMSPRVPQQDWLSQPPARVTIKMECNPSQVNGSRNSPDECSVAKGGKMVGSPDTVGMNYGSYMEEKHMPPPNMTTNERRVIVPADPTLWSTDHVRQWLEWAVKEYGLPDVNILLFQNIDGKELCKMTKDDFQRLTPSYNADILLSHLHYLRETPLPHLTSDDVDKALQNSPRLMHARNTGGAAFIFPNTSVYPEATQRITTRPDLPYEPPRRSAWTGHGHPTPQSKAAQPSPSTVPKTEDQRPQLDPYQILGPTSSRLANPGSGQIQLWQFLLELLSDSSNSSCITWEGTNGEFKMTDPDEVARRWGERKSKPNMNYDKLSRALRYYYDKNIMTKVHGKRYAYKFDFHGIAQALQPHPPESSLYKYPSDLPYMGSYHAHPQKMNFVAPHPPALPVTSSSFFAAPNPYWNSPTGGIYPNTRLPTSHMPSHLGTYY
Summary of the method: as §1

[5] = molecular target: ELF1 (Homo sapiens, UniProt P32519 1-619); conditions: protein: recombinant; tags: N-terminal GST; dsDNA, one strand shown
ELF1, sequence (P32519 whole entry): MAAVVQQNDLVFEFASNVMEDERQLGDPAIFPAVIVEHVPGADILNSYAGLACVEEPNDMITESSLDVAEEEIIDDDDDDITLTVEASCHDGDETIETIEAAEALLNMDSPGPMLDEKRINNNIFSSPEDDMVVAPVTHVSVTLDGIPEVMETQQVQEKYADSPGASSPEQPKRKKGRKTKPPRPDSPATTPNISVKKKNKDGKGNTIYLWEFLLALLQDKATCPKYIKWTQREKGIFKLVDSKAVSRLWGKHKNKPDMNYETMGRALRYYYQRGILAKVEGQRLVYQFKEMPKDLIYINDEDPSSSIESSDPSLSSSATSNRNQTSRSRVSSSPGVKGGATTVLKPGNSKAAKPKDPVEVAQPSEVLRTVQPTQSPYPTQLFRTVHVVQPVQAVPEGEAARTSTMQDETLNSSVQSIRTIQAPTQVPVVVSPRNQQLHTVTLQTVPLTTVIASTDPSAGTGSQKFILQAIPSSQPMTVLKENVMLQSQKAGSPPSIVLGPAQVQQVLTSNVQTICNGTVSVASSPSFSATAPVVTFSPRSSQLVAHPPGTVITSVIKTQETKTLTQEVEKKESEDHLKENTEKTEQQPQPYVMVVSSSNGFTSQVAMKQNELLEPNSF
Summary of the method: as §1

[6] = molecular target: T5, EHF (Homo sapiens, UniProt Q9NZC4 1-300); conditions: protein: recombinant; tags: N-terminal GST; dsDNA, one strand shown
T5 sequence: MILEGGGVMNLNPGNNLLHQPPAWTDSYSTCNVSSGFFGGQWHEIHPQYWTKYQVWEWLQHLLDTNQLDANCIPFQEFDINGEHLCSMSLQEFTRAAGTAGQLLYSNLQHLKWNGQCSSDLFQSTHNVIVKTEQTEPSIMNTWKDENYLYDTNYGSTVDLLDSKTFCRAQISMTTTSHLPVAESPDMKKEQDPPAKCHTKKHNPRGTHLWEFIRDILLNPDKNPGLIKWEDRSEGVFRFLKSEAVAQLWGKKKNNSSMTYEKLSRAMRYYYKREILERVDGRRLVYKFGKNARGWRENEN
Summary of the method: as §1

[7] = molecular target: SPI1 (Homo sapiens, UniProt P17947 1-270); conditions: protein: recombinant; tags: N-terminal GST; dsDNA, one strand shown
Summary of the method: as §1

[8] = molecular target: SPIB (Homo sapiens, UniProt Q01892 1-262); conditions: protein: recombinant; tags: N-terminal GST; dsDNA, one strand shown
SPIB, sequence (Q01892 whole entry): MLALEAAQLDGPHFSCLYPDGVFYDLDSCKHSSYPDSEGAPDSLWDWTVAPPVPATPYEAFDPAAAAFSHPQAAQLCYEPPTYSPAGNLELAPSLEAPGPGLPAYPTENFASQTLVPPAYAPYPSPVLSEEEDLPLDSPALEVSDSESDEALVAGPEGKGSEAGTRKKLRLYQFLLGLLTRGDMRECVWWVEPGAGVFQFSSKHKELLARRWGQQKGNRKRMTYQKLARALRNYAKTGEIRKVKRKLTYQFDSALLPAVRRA
Summary of the method: as §1

[9] = molecular target: T6, ELK3 (Homo sapiens, UniProt P41970 1-407); conditions: protein: recombinant; tags: N-terminal GST; dsDNA, one strand shown
T6 sequence: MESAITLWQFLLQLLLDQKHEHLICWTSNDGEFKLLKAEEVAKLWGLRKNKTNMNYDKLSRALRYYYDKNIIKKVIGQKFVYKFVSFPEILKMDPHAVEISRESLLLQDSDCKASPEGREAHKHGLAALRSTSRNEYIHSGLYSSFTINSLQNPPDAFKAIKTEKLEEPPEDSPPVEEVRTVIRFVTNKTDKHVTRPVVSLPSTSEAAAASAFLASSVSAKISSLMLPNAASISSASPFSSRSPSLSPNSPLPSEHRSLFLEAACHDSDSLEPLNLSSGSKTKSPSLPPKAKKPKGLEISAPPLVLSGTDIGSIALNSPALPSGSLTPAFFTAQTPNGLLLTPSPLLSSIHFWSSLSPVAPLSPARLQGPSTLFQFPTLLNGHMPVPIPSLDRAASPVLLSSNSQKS
Summary of the method: as §1

[10] = molecular target: T7, FEV (Homo sapiens, UniProt Q99581 1-238); conditions: protein: recombinant; tags: N-terminal GST; dsDNA, one strand shown
T7 sequence: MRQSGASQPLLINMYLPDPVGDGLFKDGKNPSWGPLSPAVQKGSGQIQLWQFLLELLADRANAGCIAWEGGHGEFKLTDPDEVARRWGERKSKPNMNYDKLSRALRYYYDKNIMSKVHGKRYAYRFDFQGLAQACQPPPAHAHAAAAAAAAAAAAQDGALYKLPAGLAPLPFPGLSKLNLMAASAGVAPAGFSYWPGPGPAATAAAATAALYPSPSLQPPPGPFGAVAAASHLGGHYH
Summary of the method: as §1

[11] = molecular target: ETV5 (Homo sapiens, UniProt P41161 1-510); conditions: protein: recombinant; tags: N-terminal GST; dsDNA, one strand shown
ETV5, sequence (P41161 whole entry): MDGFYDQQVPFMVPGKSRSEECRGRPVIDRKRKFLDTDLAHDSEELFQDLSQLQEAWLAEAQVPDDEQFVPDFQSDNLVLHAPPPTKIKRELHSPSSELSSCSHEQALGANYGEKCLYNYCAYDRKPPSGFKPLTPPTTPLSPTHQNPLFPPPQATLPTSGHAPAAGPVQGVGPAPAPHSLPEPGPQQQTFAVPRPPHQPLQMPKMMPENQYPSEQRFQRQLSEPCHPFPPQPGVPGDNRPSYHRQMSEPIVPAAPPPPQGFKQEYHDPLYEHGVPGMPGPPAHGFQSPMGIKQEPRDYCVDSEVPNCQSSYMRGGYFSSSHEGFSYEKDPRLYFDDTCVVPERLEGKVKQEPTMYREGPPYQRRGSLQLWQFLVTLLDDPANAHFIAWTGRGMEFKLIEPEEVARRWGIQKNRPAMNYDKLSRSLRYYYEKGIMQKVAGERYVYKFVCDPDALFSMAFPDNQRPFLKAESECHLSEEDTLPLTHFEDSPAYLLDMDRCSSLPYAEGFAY
Summary of the method: as §1

[12] = molecular target: HSF1 (Homo sapiens, UniProt Q00613 1-529); conditions: protein: recombinant; tags: N-terminal GST; chain copies: 3; dsDNA, one strand shown
HSF1, sequence (Q00613 whole entry): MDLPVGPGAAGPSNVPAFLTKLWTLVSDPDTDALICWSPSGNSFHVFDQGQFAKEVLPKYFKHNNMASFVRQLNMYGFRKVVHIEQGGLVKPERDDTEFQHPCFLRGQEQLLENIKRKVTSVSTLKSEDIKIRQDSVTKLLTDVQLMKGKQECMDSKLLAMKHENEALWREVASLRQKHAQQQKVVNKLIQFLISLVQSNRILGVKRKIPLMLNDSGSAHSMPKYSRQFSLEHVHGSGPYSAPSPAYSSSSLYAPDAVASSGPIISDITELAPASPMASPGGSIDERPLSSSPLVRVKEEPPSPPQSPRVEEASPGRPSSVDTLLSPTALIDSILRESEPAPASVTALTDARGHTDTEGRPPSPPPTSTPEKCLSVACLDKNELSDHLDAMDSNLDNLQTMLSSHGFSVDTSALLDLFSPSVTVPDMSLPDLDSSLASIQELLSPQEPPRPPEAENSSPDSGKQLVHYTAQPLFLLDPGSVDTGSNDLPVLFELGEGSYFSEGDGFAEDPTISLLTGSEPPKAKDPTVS
Summary of the method: as §1

[13] = molecular target: T8, SPIC (Homo sapiens, UniProt Q8N5J4 1-248); conditions: protein: recombinant; tags: N-terminal GST; dsDNA, one strand shown
T8 sequence: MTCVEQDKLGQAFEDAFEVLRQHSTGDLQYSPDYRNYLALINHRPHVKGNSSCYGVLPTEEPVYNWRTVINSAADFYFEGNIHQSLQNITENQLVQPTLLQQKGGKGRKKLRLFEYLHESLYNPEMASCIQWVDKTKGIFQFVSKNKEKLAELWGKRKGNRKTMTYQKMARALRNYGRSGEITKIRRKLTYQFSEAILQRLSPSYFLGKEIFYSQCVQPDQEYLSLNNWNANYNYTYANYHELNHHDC
Summary of the method: as §1

[14] = molecular target: ELF4 (Homo sapiens, UniProt Q99607 1-663); conditions: protein: recombinant; tags: N-terminal GST; dsDNA, one strand shown
ELF4, sequence (Q99607 whole entry): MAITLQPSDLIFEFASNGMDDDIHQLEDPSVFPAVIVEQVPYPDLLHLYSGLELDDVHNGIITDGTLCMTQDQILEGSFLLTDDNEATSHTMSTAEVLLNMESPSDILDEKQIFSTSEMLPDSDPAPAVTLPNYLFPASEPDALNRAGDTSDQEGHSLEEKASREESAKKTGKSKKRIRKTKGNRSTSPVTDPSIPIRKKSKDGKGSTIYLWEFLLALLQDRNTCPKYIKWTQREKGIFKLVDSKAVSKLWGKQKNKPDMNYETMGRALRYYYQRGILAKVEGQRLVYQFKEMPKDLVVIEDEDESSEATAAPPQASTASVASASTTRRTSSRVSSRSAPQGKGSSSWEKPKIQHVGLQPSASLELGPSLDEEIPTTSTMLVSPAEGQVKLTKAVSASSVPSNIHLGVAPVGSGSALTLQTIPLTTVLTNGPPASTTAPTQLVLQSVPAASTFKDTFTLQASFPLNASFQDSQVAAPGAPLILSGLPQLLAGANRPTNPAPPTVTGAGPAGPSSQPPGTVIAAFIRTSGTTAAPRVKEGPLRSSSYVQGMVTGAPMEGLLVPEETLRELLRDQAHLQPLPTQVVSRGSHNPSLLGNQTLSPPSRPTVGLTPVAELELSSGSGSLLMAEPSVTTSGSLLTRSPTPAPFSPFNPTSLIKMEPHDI
Summary of the method: as §1

[15] = molecular target: T9, ELK4 (Homo sapiens, UniProt P28324-2 1-405); conditions: protein: recombinant; tags: N-terminal GST; dsDNA, one strand shown
T9 sequence: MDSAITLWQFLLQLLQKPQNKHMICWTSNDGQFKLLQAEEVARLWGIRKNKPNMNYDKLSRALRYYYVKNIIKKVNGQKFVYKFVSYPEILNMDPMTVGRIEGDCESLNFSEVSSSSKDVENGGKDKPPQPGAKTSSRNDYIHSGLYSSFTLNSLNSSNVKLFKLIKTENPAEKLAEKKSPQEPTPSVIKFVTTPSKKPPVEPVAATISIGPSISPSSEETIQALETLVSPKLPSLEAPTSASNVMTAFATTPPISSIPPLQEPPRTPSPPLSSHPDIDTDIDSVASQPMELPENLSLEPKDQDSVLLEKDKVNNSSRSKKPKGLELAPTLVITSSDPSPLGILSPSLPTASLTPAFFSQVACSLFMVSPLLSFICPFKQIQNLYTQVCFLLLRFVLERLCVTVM
Summary of the method: as §1

[16] = molecular target: T10, ETV2 (Homo sapiens, UniProt O00321 1-342); conditions: protein: recombinant; tags: N-terminal GST; dsDNA, one strand shown
T10 sequence: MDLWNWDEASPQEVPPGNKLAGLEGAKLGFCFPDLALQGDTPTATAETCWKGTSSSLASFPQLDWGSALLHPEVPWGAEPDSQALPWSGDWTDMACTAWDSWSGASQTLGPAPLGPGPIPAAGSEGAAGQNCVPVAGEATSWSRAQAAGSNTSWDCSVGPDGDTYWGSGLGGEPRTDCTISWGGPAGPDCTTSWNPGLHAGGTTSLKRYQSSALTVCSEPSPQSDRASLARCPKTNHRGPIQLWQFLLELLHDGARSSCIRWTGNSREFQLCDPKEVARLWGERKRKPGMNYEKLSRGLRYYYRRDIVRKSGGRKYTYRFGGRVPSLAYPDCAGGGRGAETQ
Summary of the method: as §1

[17] = molecular target: T11, ELF3 (Homo sapiens, UniProt P78545 1-371); conditions: protein: recombinant; tags: N-terminal GST; dsDNA, one strand shown
T11 sequence: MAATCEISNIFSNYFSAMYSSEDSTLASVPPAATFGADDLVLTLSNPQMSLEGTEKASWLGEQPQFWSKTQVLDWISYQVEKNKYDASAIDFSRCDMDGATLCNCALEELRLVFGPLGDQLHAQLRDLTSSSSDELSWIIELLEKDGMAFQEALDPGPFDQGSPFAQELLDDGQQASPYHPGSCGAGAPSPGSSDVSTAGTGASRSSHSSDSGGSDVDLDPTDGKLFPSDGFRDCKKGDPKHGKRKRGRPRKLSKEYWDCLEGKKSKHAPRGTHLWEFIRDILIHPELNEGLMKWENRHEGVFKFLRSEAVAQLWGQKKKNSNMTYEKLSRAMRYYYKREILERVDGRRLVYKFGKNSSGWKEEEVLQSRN
Summary of the method: as §1

[18] = molecular target: CRX (Homo sapiens, UniProt O43186 1-299); conditions: protein: recombinant; tags: N-terminal GST; dsDNA, one strand shown
CRX, sequence (O43186 whole entry): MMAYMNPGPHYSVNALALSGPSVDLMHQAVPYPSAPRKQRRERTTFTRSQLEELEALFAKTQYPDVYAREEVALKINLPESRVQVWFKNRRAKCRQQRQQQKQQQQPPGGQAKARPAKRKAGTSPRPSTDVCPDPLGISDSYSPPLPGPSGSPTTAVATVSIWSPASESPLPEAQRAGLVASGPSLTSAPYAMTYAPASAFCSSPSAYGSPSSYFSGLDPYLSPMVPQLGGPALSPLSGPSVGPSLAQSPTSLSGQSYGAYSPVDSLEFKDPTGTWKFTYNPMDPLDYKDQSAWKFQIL
Summary of the method: as §1

[19] = molecular target: ETV1 (Homo sapiens, UniProt P50549 1-477); conditions: protein: recombinant; tags: N-terminal GST; dsDNA, one strand shown
ETV1, sequence (P50549 whole entry): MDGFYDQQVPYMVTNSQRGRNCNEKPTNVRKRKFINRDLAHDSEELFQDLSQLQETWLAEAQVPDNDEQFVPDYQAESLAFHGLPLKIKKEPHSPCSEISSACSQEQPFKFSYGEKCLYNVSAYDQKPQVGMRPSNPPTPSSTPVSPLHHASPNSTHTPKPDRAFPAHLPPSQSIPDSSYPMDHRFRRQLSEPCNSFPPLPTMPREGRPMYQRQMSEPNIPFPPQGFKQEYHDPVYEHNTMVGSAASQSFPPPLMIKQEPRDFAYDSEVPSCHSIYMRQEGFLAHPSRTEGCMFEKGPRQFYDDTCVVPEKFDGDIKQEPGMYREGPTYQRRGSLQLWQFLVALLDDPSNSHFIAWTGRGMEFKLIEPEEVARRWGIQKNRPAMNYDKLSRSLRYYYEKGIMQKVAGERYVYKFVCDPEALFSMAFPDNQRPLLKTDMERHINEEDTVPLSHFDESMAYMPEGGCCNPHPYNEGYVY
Summary of the method: as §1

GCTGTA
binding signal [1]: 1.02 fold enrichment (6-mer frequency, TF over GST control) | binding signal [2]: 1.04 fold enrichment (6-mer frequency, TF over GST control) | binding signal [3]: 1.15 fold enrichment (6-mer frequency, TF over GST control) | binding signal [4]: 1.08 fold enrichment (6-mer frequency, TF over GST control) | binding signal [5]: 1.21 fold enrichment (6-mer frequency, TF over GST control) | binding signal [6]: 1.1 fold enrichment (6-mer frequency, TF over GST control) | binding signal [7]: 1.04 fold enrichment (6-mer frequency, TF over GST control) | binding signal [8]: 1.04 fold enrichment (6-mer frequency, TF over GST control) | binding signal [9]: 1.14 fold enrichment (6-mer frequency, TF over GST control) | binding signal [10]: 1.15 fold enrichment (6-mer frequency, TF over GST control) | binding signal [11]: 1.06 fold enrichment (6-mer frequency, TF over GST control) | binding signal [12]: 1 fold enrichment (6-mer frequency, TF over GST control) | binding signal [13]: 1.36 fold enrichment (6-mer frequency, TF over GST control) | binding signal [14]: 1.08 fold enrichment (6-mer frequency, TF over GST control) | binding signal [15]: 1.09 fold enrichment (6-mer frequency, TF over GST control) | binding signal [16]: 1.08 fold enrichment (6-mer frequency, TF over GST control) | binding signal [17]: 1.07 fold enrichment (6-mer frequency, TF over GST control) | binding signal [18]: 1.02 fold enrichment (6-mer frequency, TF over GST control) | binding signal [19]: 1.06 fold enrichment (6-mer frequency, TF over GST control)
